Assay results reported in PubChem BioAssay (Tox21).
Where “and” joins values, the source holds several entries; their conditions need not be identical. Identical values can stand only once. Results filed as inconclusive are left out. Calls of active or inactive are those of the source. Unless noted, calls come from the whole dose curve; as a rule, active = well fitted curve in the direction sought with a large enough effect in the repeat runs; inconclusive = weak or mixed curves; inactive = no such curve, though single readings can be large; an effect the other way counts as inactive or inconclusive.

Columns and labels:
[1] = qHTS assay to identify small molecule antagonists of the estrogen receptor alpha (ER-alpha) signaling pathway using the BG1 cell line in the presence of 0.1 nM 17-beta-estradiol - cell viability counter screen (AID 1259241); note: nearly all actives have a fitted effect of over 40% in size; note: potency is the fitted concentration of half-maximal effect
How it was run: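 In this screen, hormone-deprived VM7Luc4E2 cells were seeded at 4,000 per well, dosed with compound and 0.1 nM estradiol final, and incubated 22 hr at 37C and 5% CO2; fluorogenic live-cell protease signal reported viability.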

[2] = target: Estrogen receptor (Homo sapiens) (UniProt P03372); test: qHTS assay to identify small molecule antagonists of the estrogen receptor alpha (ER-alpha) signaling pathway using the BG1 cell line in the presence of 0.1 nM 17-beta-estradiol (AID 1259244); note: nearly all actives have a fitted effect of over 50% in size; note: potency is the fitted concentration of half-maximal effect
Sequence of Estrogen receptor (Homo sapiens) (P03372 whole entry, looked up): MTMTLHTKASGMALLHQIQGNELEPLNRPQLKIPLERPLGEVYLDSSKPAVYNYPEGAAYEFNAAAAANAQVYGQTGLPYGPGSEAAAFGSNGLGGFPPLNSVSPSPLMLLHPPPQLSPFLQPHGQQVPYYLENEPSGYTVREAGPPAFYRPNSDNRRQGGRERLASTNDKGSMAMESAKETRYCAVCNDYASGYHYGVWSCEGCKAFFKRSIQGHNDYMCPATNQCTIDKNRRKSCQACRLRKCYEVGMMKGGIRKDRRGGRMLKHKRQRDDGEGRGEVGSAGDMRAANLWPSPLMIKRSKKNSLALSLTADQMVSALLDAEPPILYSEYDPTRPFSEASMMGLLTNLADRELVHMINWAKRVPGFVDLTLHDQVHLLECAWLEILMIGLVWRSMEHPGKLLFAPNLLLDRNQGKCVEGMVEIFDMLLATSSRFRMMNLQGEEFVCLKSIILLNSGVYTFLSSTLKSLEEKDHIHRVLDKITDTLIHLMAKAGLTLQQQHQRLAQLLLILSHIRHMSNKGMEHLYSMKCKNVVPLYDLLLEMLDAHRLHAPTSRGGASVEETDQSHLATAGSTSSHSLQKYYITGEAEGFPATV
How it was run: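 Antagonist mode: compounds in DMSO are pinned onto VM7Luc4E2 reporter cells, 0.1 nM final 17beta-estradiol is added, and after 22 h at 37C luciferase luminescence is measured with ONE-Glo.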

[3] = qHTS assay to identify small molecule phospholipidosis (PLD) inducers (AID 1259344; active = well fitted curve in the direction sought with a large enough effect; an effect the other way counts as inactive or inconclusive; note: potency is the fitted concentration of half-maximal effect)
How it was run: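 Accumulated phospholipid, stained red by LipidTOX during 24 h compound treatment of HepG2 cells at 37 C, is quantified from images as pit number and intensity, normalised per cell using Hoechst-stained nuclei.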

[4] = qHTS assay to identify small molecule HDAC inhibitors (AID 1259364);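 note: wild-type HCT-116 cells with endogenous class I/II HDAC activity; top concentration of the series differs between compounds; nearly all actives have a fitted effect of over 45% in size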
How it was run: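 Cells (HCT-116, wild type) are seeded at 1,500 per well, incubated overnight, treated with compound in DMSO for 2 hr, then developed with HDAC-Glo I/II reagent for 30 min at room temperature.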

[5] = qHTS assay to identify small molecule HDAC inhibitors - cell viability counter screen (AID 1259365); note: nearly all actives have a fitted effect of over 50% in size; note: potency is the fitted concentration of half-maximal effect; for activity change, negative = cytotoxicity: series mostly up to about 92 µM
How it was run: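 Measured quantity is CellTiter-Glo luminescence from wild-type HCT-116 cells after compound incubation of 2hr at 37C, 5% CO2; reagent developed 30min at room temperature.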

[6] = qHTS assay to identify small molecule agonists of the sonic hedgehog signaling (Shh) pathway - cell viability counter screen (AID 1259366); note: nearly all actives have a fitted effect of over 50% in size; note: potency is the fitted concentration of half-maximal effect
How it was run: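 In quantitative high-throughput format, 3T3 Gli1-Luc cells were exposed to compounds for 24hr and multiplexed for viability using CellTiter-Fluor, incubated 1hr at 37C before the fluorescence read.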

[7] = qHTS assay to identify small molecule antagonists of the sonic hedgehog signaling (Shh) pathway - cell viability counter screen (AID 1259367); note: nearly all actives have a fitted effect of over 55% in size; note: potency is the fitted concentration of half-maximal effect
How it was run: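 CellTiter-Fluor signal in conditioned medium-stimulated 3T3 Gli1-Luc cells, 23 hr compound exposure, 37C.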

[8] = qHTS assay to identify small molecule agonists of the sonic hedgehog signaling (Shh) pathway (AID 1259368; calls by dose curve;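 note: NIH/3T3-derived 3T3Gli1-Luc cells carrying a stable Gli1-driven firefly luciferase reporter; series mostly up to about 92 µM; nearly all actives have a fitted effect of over 15% in size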)
How it was run: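 Cells of a mouse NIH/3T3 clone stably expressing luciferase under the Gli1 transcriptional response element are exposed to test chemicals for 24 hr at 37 C. Pathway activation is detected as a rise in luminescence.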

[9] = qHTS assay to identify small molecule antagonists of the sonic hedgehog signaling (Shh) pathway (AID 1259369; calls by dose curve; note: nearly all actives have a fitted effect of over 45% in size; note: potency is the fitted concentration of half-maximal effect)
How it was run: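 Cells are plated and held 4hr at 37 C, compounds (DMSO) are pinned in, conditioned medium is added to stimulate the pathway, and after 24hr luciferase reagent is added for 30min before luminescence is read.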

[10] = qHTS assay to identify small molecule agonists of the androgen receptor (AR) signaling pathway in the presence of an antagonist - cell viability counter screen (AID 1259379); note: nearly all actives have a fitted effect of over 25% in size; note: potency is the fitted concentration of half-maximal effect;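 for activity change, negative = cytotoxicity: MDA-kb2 human breast cancer cells carrying an MMTV luciferase reporter; series mostly up to about 92 µM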
How it was run: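 Cytotoxicity is assessed by CellTiter-Fluor in MDA-kb2 cells carrying an MMTV-driven luciferase reporter. Cells receive 3.0uM nilutamide plus compounds at 15 concentrations and incubate 16 hr at 37C without CO2 before fluorescence reading.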

[11] = qHTS assay to identify small molecule agonists of the estrogen receptor beta (ER-beta) signaling pathway - cell viability counter screen (AID 1259380); note: nearly all actives have a fitted effect of over 30% in size; note: potency is the fitted concentration of half-maximal effect
How it was run: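 Cytotoxicity is measured in parallel with the reporter screen: after 16 hr compound exposure at 37C and a 2 hr LiveBLAzer step, CellTiter-Glo is added to the same ER-beta-UAS-bla HEK293T wells and luminescence read after 30 min.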

[12] = qHTS assay to identify small molecule antagonists of the estrogen receptor beta (ER-beta) signaling pathway - cell viability counter screen (AID 1259382); note: nearly all actives have a fitted effect of over 55% in size; note: potency is the fitted concentration of half-maximal effect;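 for activity change, negative = cytotoxicity: HEK293T cells carrying ER-beta-UAS-bla reporter stimulated with estradiol; series mostly up to about 92 µM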
How it was run: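 Cytotoxicity counter screen multiplexed with the beta-lactamase antagonist assay: GripTite HEK293T ER-beta-bla cells were treated 16 hr with test chemicals in the presence of 1nM 17-beta-estradiol, and viability was measured by CellTiter-Glo.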

[13] = target: Estrogen receptor (Homo sapiens) (UniProt P03372); test: qHTS assay to identify small molecule agonists of the estrogen receptor alpha (ER-alpha) signaling pathway in the presence of an antagonist (AID 1259383; calls by dose curve; note: top concentration of the series differs between compounds; nearly all actives have a fitted effect of over 15% in size)
How it was run: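 Agonist-mode confirmation in the presence of the ER antagonist ICI-182,780 at 10.0nM final. Breast-derived VM7Luc4E2 reporter cells were exposed to compounds for 22hr, and ERE-driven luciferase was quantified by luminescence.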

[14] = qHTS assay to identify small molecule agonists or antagonists of the thyroid stimulating hormone receptor (TSHR) signaling pathway - wild type cell line counter screen (AID 1259384; calls by dose curve)
How it was run: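 Counter screen in untransfected Hek293: compounds (15-point titration, triplicate) plus phosphodiesterase inhibitor Ro20-1724 added after 18 h plating; 30 min RT. Intracellular cAMP via competitive d2/cryptate immunoassay, 1 h incubation.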

[15] = target: Thyrotropin receptor (Homo sapiens) (UniProt P16473); test: qHTS assay to identify small molecule antagonists of the thyroid stimulating hormone receptor (TSHR) signaling pathway (AID 1259385; calls by dose curve; note: nearly all actives have a fitted effect of over 20% in size; note: potency is the fitted concentration of half-maximal effect)
Sequence of Thyrotropin receptor (Homo sapiens) (P16473 whole entry, looked up): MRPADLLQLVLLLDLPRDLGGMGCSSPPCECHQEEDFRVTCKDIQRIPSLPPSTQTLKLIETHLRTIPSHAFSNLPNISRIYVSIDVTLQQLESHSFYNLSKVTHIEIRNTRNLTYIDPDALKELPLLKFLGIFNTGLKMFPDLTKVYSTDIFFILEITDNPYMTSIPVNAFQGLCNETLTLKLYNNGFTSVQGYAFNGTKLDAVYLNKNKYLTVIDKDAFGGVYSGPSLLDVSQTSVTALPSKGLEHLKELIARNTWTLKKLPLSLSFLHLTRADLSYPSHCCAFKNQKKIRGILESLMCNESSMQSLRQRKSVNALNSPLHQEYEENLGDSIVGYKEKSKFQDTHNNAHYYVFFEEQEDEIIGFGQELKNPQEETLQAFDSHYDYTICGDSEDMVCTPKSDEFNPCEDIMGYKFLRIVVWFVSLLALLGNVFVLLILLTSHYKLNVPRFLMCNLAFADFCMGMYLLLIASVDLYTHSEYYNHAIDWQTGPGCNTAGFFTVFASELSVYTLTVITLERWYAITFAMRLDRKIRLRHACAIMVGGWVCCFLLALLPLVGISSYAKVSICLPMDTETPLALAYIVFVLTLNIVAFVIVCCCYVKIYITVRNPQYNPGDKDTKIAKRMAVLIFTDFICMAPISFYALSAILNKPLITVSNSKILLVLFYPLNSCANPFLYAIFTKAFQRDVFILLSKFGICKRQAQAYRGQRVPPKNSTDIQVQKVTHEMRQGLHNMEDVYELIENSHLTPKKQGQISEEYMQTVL
How it was run: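 Antagonist mode: compound-treated TSHR-expressing HEK293 cells were stimulated with 1.5 ng/mL TSH (final) in presence of Ro20-1724 for 30 min at RT. HTRF cAMP detection after 1 h; each compound tested at 15 concentrations, triplicate.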

[16] = target: Androgen receptor (Homo sapiens) (UniProt P10275); test: qHTS assay to identify small molecule antagonists of the androgen receptor (AR) signaling pathway using the MDA cell line in the presence of 0.5 nM R1881 (AID 1259243); note: nearly all actives have a fitted effect of over 50% in size; note: potency is the fitted concentration of half-maximal effect
Sequence of Androgen receptor (Homo sapiens) (P10275 whole entry, looked up): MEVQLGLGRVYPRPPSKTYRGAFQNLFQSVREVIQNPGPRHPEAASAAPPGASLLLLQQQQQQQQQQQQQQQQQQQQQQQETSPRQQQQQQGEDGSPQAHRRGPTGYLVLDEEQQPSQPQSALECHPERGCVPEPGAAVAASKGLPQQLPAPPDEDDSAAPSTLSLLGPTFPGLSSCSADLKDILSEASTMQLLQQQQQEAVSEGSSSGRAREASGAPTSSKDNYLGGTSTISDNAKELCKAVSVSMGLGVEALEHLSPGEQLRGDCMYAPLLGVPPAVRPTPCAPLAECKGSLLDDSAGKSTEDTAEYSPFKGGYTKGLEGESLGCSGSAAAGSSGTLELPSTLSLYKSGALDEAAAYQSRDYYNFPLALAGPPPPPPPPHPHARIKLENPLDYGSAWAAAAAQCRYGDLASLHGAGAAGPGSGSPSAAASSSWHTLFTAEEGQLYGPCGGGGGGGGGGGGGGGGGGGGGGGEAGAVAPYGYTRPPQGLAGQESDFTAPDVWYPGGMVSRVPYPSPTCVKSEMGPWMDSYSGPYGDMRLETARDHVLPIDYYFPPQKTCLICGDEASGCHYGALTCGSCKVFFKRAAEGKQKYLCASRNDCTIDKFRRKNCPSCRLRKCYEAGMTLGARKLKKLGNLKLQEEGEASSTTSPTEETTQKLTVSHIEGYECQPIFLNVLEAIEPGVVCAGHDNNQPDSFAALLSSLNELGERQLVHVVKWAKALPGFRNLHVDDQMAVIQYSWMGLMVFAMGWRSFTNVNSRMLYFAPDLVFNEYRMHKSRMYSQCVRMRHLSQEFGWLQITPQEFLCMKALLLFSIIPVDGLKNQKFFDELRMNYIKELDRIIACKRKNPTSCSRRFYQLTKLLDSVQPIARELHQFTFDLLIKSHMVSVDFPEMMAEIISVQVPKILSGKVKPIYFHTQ
How it was run: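 Stably transfected MDA-kb2 cells express luciferase from an MMTV promoter bearing both AR and GR response elements. Compounds plus 0.5 nM R1881 (final) were incubated 16 hr at 37C without CO2, then luminescence measured.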

[17] = target: Estrogen receptor beta (Homo sapiens) (UniProt Q92731); test: qHTS assay to identify small molecule agonists of the estrogen receptor beta (ER-beta) signaling pathway (AID 1259377; active = well fitted activation curve with a large enough effect in the signal ratio in the repeat runs, not every such curve was filed as active; the % refers to the signal ratio)
Sequence of Estrogen receptor beta (Homo sapiens) (Q92731 whole entry, looked up): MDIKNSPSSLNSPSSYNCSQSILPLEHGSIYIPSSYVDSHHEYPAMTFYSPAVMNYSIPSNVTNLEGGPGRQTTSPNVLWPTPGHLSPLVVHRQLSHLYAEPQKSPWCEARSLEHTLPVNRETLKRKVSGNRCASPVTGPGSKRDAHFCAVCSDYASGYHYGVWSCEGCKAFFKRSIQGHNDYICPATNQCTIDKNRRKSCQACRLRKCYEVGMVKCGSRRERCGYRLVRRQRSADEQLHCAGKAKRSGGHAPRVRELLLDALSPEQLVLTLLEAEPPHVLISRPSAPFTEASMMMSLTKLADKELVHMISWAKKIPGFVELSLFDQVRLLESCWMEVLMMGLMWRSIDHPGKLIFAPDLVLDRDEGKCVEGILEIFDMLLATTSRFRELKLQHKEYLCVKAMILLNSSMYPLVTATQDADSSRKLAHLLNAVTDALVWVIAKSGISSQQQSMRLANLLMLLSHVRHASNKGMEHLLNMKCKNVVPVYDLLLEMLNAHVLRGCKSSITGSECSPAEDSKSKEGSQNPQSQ
How it was run: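 Reporter cells (HEK293T, ER-beta-UAS-bla) receive compounds or DMSO after a 6 hr pre-incubation. They then incubate 16 hr at 37C/5% CO2, and fluorescence from LiveBLAzer B/G substrate is measured after 2 hours at room temperature.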

[18] = target: Estrogen receptor beta (Homo sapiens) (UniProt Q92731); test: qHTS assay to identify small molecule antagonists of the estrogen receptor beta (ER-beta) signaling pathway (AID 1259378; active = well fitted inhibition curve with a large enough effect in the signal ratio in the repeat runs, not every such curve was filed as active; the % refers to the signal ratio; note: potency is the fitted concentration of half-maximal effect)
How it was run: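 Antagonist mode: compounds added to beta-lactamase reporter HEK293T ER-beta-UAS cells stimulated with E2 (1nM final), 16 hr at 37C. LiveBLAzer B/G FRET substrate, 2 hours room temperature, fluorescence read-out.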

[19] = target: Androgen receptor (Homo sapiens) (UniProt P10275); test: qHTS assay to identify small molecule agonists of the androgen receptor (AR) signaling pathway in the presence of an antagonist (AID 1259381; calls by dose curve; note: nearly all actives have a fitted effect of over 15% in size)
How it was run: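 Agonist-mode confirmation screen: human MDA-kb2 cells stably expressing luciferase under an MMTV promoter bearing AR and GR response elements, co-treated with 3.0uM nilutamide (final). Luminescence measured after 16hr compound incubation.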
% is set by controls: 0 for no effect and ±100 for the full control effect.

O=c1[nH]cnc2nc[nH]c12
inactive: Potency [1] | Potency [2] | Potency [3] | Potency [4] | Potency [5] | Potency [6] | Potency [7] | Potency [8] | Potency [9] | Potency [10] | Potency [11] | Potency [12] | Potency [13] | outcome [14] | Potency [15]

O=C(c1ccc(F)cc1)C1CCN(CCn2c(=O)[nH]c3ccccc3c2=O)CC1
inactive: Potency [1] | Potency [16] | Potency [2] | Potency [3] | Potency [4] | Potency [5] | Potency [6] | Potency [8] | Potency [9] | Potency [17] | Potency [18] | Potency [10] | Potency [19] | Potency [13] | outcome [14] | Potency [15]

O=C1CCCc2c1cc1ccc3cccc4ccc2c1c34
active: Potency [16] 9.81 µM | Potency [11] 31 µM
inactive: Potency [1] | Potency [2] | Potency [4] | Potency [6] | Potency [7] | Potency [8] | Potency [9] | Potency [19] | Potency [12] | Potency [13] | outcome [14] | Potency [15]

Cc1onc(-c2c(Cl)cccc2Cl)c1C(=O)N[C@@H]1C(=O)N2[C@@H]1SC(C)(C)[C@@H]2C(=O)O
inactive: Potency [1] | Potency [16] | Potency [3] | Potency [4] | Potency [6] | Potency [8] | Potency [9] | Potency [10] | Potency [11] | Potency [19] | Potency [12] | outcome [14] | Potency [15]

C[n+]1cc2c3c(ccc2c2ccc4cc5c(cc4c21)OCO5)OCO3
active: Potency [1] 13 µM | Potency [16] 7.3 µM | Potency [6] 1.64 µM | Potency [7] 2.91 µM | Potency [11] 2.59 µM | Potency [12] 3.66 µM
inactive: activity change, negative = inhibition [2] -84.3% [at 19 µM] | Potency [3] | activity change, negative = inhibition [4] -20.3% [at 19 µM] | activity change, negative = cytotoxicity [5] 25% [at 19 µM] | activity change [8] -5.86% [at 18.9 µM, hits give high values] | activation [19] -10.3% [at 19 µM] | cAMP activity change [14] 4.72% [at 18.9 µM]

CN(C)c1ccc(C2(c3ccc(N(C)C)cc3)OC(=O)c3cc(N(C)C)ccc32)cc1
inactive: Potency [1] | Potency [16] | Potency [2] | Potency [4] | Potency [5] | Potency [6] | Potency [8] | Potency [18] | Potency [11] | Potency [19] | Potency [12] | Potency [13] | outcome [14] | Potency [15]

OCCN1CCN(CC/C=C2/c3ccccc3Sc3ccc(C(F)(F)F)cc32)CC1
inactive: Potency [1] | Potency [2] | Potency [4] | Potency [5] | Potency [8] | Potency [17] | Potency [19] | Potency [13] | outcome [14] | Potency [15]
active: Potency [16] 26.6 µM | Potency [3] 10 µM | Potency [6] 21.1 µM | Potency [18] 11.9 µM | Potency [11] 21.1 µM | Potency [12] 26.6 µM

COC(=O)c1cc(Cl)ccc1OC
inactive: Potency [1] | Potency [16] | Potency [2] | Potency [4] | Potency [5] | Potency [6] | Potency [7] | Potency [8] | Potency [9] | Potency [10] | Potency [11] | Potency [19] | Potency [12] | outcome [14] | Potency [15]

O=C(NOCC1CC1)c1ccc(F)c(F)c1Nc1ccc(I)cc1Cl
active: Potency [16] 8.41 µM | Potency [9] 13.3 µM | Potency [18] 8.41 µM | Potency [10] 29.8 µM
inactive: Potency [1] | Potency [3] | Potency [4] | Potency [5] | Potency [6] | Potency [8] | Potency [17] | Potency [19] | Potency [12]

Oc1cccc(-c2c3nc(c(-c4cccc(O)c4)c4ccc([nH]4)c(-c4cccc(O)c4)c4nc(c(-c5cccc(O)c5)c5ccc2[nH]5)CC4)C=C3)c1
inactive: Potency [3] | Potency [8] | Potency [19] | Potency [13] | outcome [14]
active: Potency [1] 3.35 µM | Potency [16] 29.8 µM | Potency [6] 13.3 µM | Potency [9] 16.8 µM | Potency [18] 26.6 µM | Potency [10] 8.41 µM | Potency [11] 8.41 µM | Potency [12] 21.1 µM

CCCCC(CC)CN=C(N)NC(N)=NCCCCCCN=C(N)NC(N)=NCC(CC)CCCC (stereo unspecified)
active: Potency [1] 29.8 µM | Potency [16] 11.9 µM | Potency [2] 21.1 µM | Potency [5] 29.8 µM | Potency [6] 23.7 µM | Potency [9] 3.76 µM | Potency [10] 18.8 µM | Potency [11] 23.7 µM | Potency [12] 13.3 µM
inactive: Potency [3] | Potency [4] | Potency [8] | Potency [19] | Potency [13]

Oc1ccc(C2(c3ccc(O)cc3)CC3CC2C2CCCC32)cc1 (stereo unspecified)
active: Potency [16] 52.3 µM | Potency [2] 0.117 µM | Potency [6] 58.7 µM | Potency [9] 20.8 µM | Potency [11] 26.2 µM | Potency [12] 26.2 µM
inactive: Potency [1] | Potency [4] | Potency [5] | Potency [8] | Potency [19] | Potency [13]

CCCCCCCCCCn1cc[n+](CCCCCCCCCC)c1C
inactive: Potency [4] | Potency [8] | Potency [19] | Potency [13] | outcome [14]
active: Potency [1] 68.7 µM | Potency [16] 2.17 µM | Potency [2] 3.86 µM | Potency [5] 61.2 µM | Potency [6] 27.3 µM | Potency [9] 0.077 µM | Potency [10] 24.4 µM | Potency [11] 30.7 µM | Potency [12] 27.3 µM | Potency [15] 54.5 µM

C=CC(=O)OCC(CO)(COC(=O)C=C)COC(=O)C=C
inactive: Potency [4] | Potency [8] | Potency [19] | outcome [14] | Potency [15]
active: Potency [1] 15.4 µM and 48.6 µM | Potency [16] 5.46 µM and 12.2 µM | Potency [2] 13.7 µM | Potency [6] 4.34 µM and 10.9 µM | Potency [7] 3.87 µM and 8.63 µM | Potency [9] 1.54 µM and 3.86 µM | Potency [11] 13.7 µM and 19.3 µM | Potency [12] 19.4 µM and 19.3 µM
